KB-V1 MDR tox: kills drug-selected multidrug resistant KB-V1 cells. Potency, µM (titrated, usually from 46.1 µM), hits mostly cytotoxic. 3.4% of 400,000 active. KB-V1 MDR cells viability, CellTiter-Glo, 72 h; also: nearly all actives have a fitted effect of over 60% in size
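KB-V1 MDR subline cells in DMEM (phenol-red free, 10% FBS) exposed to compounds in qHTS concentration series for 72 h at 37 degrees C. Viability read by CellTiter-Glo luminescence; concentration-effect curves fitted after normalization and correction.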
HT1080-NT tox: kills 2HG-producing HT-1080-NT fibrosarcoma cells. Potency, µM (series often up to 46.1 µM), usual class: cytotoxic. AID 686970. 1.6% of 360,000 active. HT-1080-NT fibrosarcoma viability, CellTiter-Glo ATP luminescence, 48 h;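 also: NT is the 2HG producing partner of a matched IDH1 knockdown line; nearly all actives have a fitted effect of over 55% in size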
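Luminescent CellTiter-Glo readout after 48 hours of compound exposure at 37 degrees C defined viability of HT-1080-NT cells. Activity was normalized to DMSO wells and cell-free media wells; concentration-response curves were fitted and assigned curve classes.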
MCF10A rerep: DNA re-replication induction in MCF 10a cells; MCF 10A DNA re-replication, Hoechst nuclear intensity, 48 h; Potency, µM (series often up to 46.1 µM), actives largely listed as activators; 2.9% of 350,000 active; AID 624296; also: nearly all actives have a fitted effect of over 50% in size
KB-3-1 cytotox: KB-3-1 parental cell cytotoxicity; Potency, µM (top dose mostly 46.1 µM), usual class: cytotoxic; 1.4% of 400,000 active; KB-3-1 viability, CellTiter-Glo ATP luminescence, 72 h; also: nearly all actives have a fitted effect of over 60% in size
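Cytotoxicity in the drug-sensitive parental line KB-3-1 was scored as loss of CellTiter-Glo luminescence following 72 h incubation with compound. Values come from curve fitting of normalized concentration-response data.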
HT1080 IDH1KD tx: toxicity to HT-1080 IDH1 knockdown cells (counter line) | HT-1080 IDH1 knockdown viability, ATP luminescence, 48 h | Potency, µM (series often up to 46.1 µM), actives largely listed as cytotoxic | 2% of 360,000 active
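Luminescent ATP read-out (CellTiter-Glo, 10 min at room temperature) after 48 h compound exposure at 37 °C gave viability of IDH1-knockdown HT-1080 cells. Activity was normalised to DMSO and cell-free wells, then fitted as concentration-response curves.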
SW480 rerep: DNA re-replication induction in SW480 cells. SW480 DNA re-replication, Hoechst DNA content imaging, 48 h. Potency, µM (titrated, usually from 46.1 µM), actives largely listed as activators. 1.8% of 340,000 active. AID 624297; also: nearly all actives have a fitted effect of over 55% in size
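Image-based DNA-content assay: after two days of treatment, nuclei were labelled with the DNA dye Hoechst and imaged, and hits were compounds raising the count of nuclei showing high fluorescence intensity.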
Each line names hits and unclear results; the compound was inactive in the other large screens; ! = repeats disagree. Rows were chosen to be rich in hits. Some 8% of all compounds tested hit in one or more screens of this group. Calls follow the shape of the dose curve; as a rule, active = well fitted curve in the direction sought with a large enough effect; inconclusive = small, poorly fitted or top-dose-only effect, or another doubt; inactive = no such curve, though single readings can be large; an effect the other way counts as inactive or inconclusive.

O=C(N/N=C/c1ccccc1OC(=O)N1CCOCC1)c1cccs1	HT1080 IDH1KD tx inconclusive, SW480 rerep inconclusive
COC(=O)C1=C(c2ccccc2OCc2ccccc2)C[C@@H]2CC[C@H]1N2C(=O)NCCOc1ccc(OC)cc1	MCF10A rerep 6.5µM, SW480 rerep inconclusive
O=c1[nH]c(=O)n(CCC2=CCCCC2)c(O)c1C=NCc1cccnc1	none
CC(=O)OC(C)(C)/C=C/C(=O)[C@](C)(O)[C@H]1[C@H](O)C[C@@]2(C)[C@@H]3CC=C4[C@H](C[C@H](O)C(=O)C4(C)C)[C@]3(C)C(=O)C[C@]12C	KB-V1 MDR tox 8.2µM, HT1080-NT tox 0.082µM, MCF10A rerep inconclusive, KB-3-1 cytotox 0.15µM, HT1080 IDH1KD tx 0.033µM, SW480 rerep inconclusive
CC1(C)Cc2c(c(N3CCOCC3)nc3sc4c(NCc5ccccc5)nnnc4c23)CS1	KB-3-1 cytotox inconclusive, SW480 rerep inconclusive
C#CC1(O)CCC2C3CCC4=CC(=O)CCC4=C3C=CC21C (centres undefined)	KB-V1 MDR tox 2.6µM, HT1080-NT tox inconclusive, KB-3-1 cytotox 2.3µM, HT1080 IDH1KD tx inconclusive
Cc1cc(=O)oc2cc3c(cc12)CCCN3	MCF10A rerep 7.3µM, SW480 rerep inconclusive
O=C1NC(=O)N(Cc2ccccc2)C(=O)/C1=C/C=C/c1ccco1	HT1080-NT tox inconclusive, MCF10A rerep 4.1µM, KB-3-1 cytotox 15µM, HT1080 IDH1KD tx inconclusive, SW480 rerep 18µM
COCCN1C(=O)NC(=O)/C(=C\c2ccc(F)cc2)C1=O	MCF10A rerep 5.2µM
COC(=O)C1=C(c2ccccc2OCc2ccccc2)C[C@@H]2CC[C@H]1N2C(=O)NCCOc1ccccc1	KB-V1 MDR tox inconclusive, MCF10A rerep inconclusive, KB-3-1 cytotox inconclusive
CC(C)c1ccc(N2C(=O)NC(=O)/C(=C\C=C\c3ccco3)C2=O)cc1	KB-V1 MDR tox inconclusive, HT1080-NT tox 4.1µM, MCF10A rerep 3.7µM, KB-3-1 cytotox inconclusive, HT1080 IDH1KD tx 5.8µM, SW480 rerep 21µM
C[N+]12CCC(CC1)[C@@H](OC(=O)C(O)(c1ccccc1)c1ccccc1)C2	none (no result: KB-V1 MDR tox, HT1080-NT tox, KB-3-1 cytotox, HT1080 IDH1KD tx)
O=c1[nH]c(O)c(/C=C2\C=Nc3ccc(OCc4ccccc4)cc32)c(=O)[nH]1	MCF10A rerep inconclusive, SW480 rerep 21µM
CN1[C@@H](CC(=O)c2ccccc2)CCC[C@H]1C[C@H](O)c1ccccc1	KB-V1 MDR tox inconclusive
CC1=C(N2CC2)C(=O)C(CO)=C(N2CC2)C1=O	KB-V1 MDR tox 0.26µM, HT1080-NT tox inconclusive, MCF10A rerep inconclusive, KB-3-1 cytotox 0.46µM, HT1080 IDH1KD tx 0.0058µM, SW480 rerep inconclusive
Cc1cc(C)c(Cn2c(C(=O)O)c(C=O)c3ccccc32)c(C)c1	KB-V1 MDR tox inconclusive, MCF10A rerep 6.5µM, SW480 rerep inconclusive
O=[N+]([O-])/C(Cl)=C1\NCCN1Cc1ccc(Cl)nc1	none
COc1ccccc1N1CCN(S(=O)(=O)CCNC(=O)CCCc2ccccc2)CC1	KB-V1 MDR tox inconclusive
COc1ccc(-n2nnnc2C(c2ccccc2OC(F)(F)F)N2CCC3(CC2)C(=O)NCN3c2ccccc2)cc1 (centres undefined)	KB-V1 MDR tox inconclusive, HT1080-NT tox inconclusive, KB-3-1 cytotox inconclusive, HT1080 IDH1KD tx 16µM (no result: MCF10A rerep, SW480 rerep)
COC(=O)C1=C(c2ccc(S(C)(=O)=O)cc2)C[C@@H]2CC[C@H]1N2C(=O)N1CCCC1	none
NC(=O)c1ccsc1NC(=O)COC(=O)Cc1ccccc1	none
O=C(CCl)Nc1sccc1C(=O)c1ccccc1	KB-V1 MDR tox inconclusive, HT1080-NT tox 10µM, MCF10A rerep inconclusive, HT1080 IDH1KD tx inconclusive, SW480 rerep inconclusive
CCN(CC)Cc1cc(Nc2ccnc3cc(Cl)ccc23)ccc1O	KB-V1 MDR tox inconclusive, HT1080-NT tox 10µM!, MCF10A rerep inconclusive, HT1080 IDH1KD tx 21µM!
O=C(Cn1ncc2ccsc2c1=O)N1CCC2(CC1)OCCO2	KB-V1 MDR tox inconclusive
O=C(c1cc(C(=O)NCc2ccccc2)c(=O)n(Cc2ccccc2)c1)c1cc(Br)ccc1O	KB-V1 MDR tox 2.3µM, KB-3-1 cytotox inconclusive, HT1080 IDH1KD tx inconclusive, SW480 rerep inconclusive
CC(C)N(C(=O)CSc1nnc(-c2cc3ccccc3cc2O)n1Cc1ccco1)C(C)C	KB-V1 MDR tox 3.3µM, HT1080-NT tox inconclusive, KB-3-1 cytotox 15µM, HT1080 IDH1KD tx inconclusive
O=C1CN=C(c2ccccc2)c2cc(Cl)ccc2N1CC1CC1	none (no result: KB-V1 MDR tox, HT1080-NT tox, KB-3-1 cytotox, HT1080 IDH1KD tx)
COC(=O)C1=C(c2c(C)noc2C)C[C@@H]2CC[C@H]1N2C(=O)N1CCCCC1	none
Cn1c(O)c(C=NCCN2CCNCC2)c(=O)[nH]c1=O	none
O=C(NC(Cc1cnc[nH]1)C(=O)O)c1ccccc1 (centres undefined)	none
O=C(Nc1ccc(Cl)cc1)Nc1nccs1	KB-V1 MDR tox 2.6µM, HT1080-NT tox 7.3µM, MCF10A rerep 7.3µM, KB-3-1 cytotox 4.6µM, HT1080 IDH1KD tx 7.3µM, SW480 rerep 5.8µM
COc1cc(C(=O)N/N=C/c2ccc(OC(=O)N3CCOCC3)cc2)cc(OC)c1OC	KB-V1 MDR tox inconclusive, HT1080-NT tox inconclusive, MCF10A rerep 6.5µM, HT1080 IDH1KD tx 23µM, SW480 rerep 21µM
C/C1=C\[C@@H](C)C/C=C/[C@H]2[C@@H]3O[C@]3(C)[C@@H](C)[C@H]3[C@H](Cc4c[nH]c5ccccc45)NC(=O)[C@]32C(=O)/C=C/C(=O)[C@@H]1O	MCF10A rerep 0.73µM, HT1080 IDH1KD tx inconclusive, SW480 rerep 1.2µM
CC(=O)OC(C)(C)/C=C/C(=O)C(C)(O)C1C(O)CC2(C)C3CC=C4C(CC(O)C(=O)C4(C)C)C3(C)C(=O)CC12C (centres undefined)	KB-V1 MDR tox 0.46µM, HT1080-NT tox 0.12µM, MCF10A rerep inconclusive, KB-3-1 cytotox 0.16µM, HT1080 IDH1KD tx 0.046µM, SW480 rerep 0.012µM
c1ccc2c(CN3CCCCCCC3)c[nH]c2c1	KB-V1 MDR tox 15µM, KB-3-1 cytotox 21µM, HT1080 IDH1KD tx inconclusive, SW480 rerep inconclusive
Cc1ccc(-n2c(O)c(C=NCCN3CCOCC3)c(=O)[nH]c2=O)cc1	KB-V1 MDR tox inconclusive, HT1080-NT tox inconclusive
CC1=CC2OC3CC4OC(=O)C=CC=CC(C(C)O)OCC(O)C(C)CC(=O)OCC2(CC1O)C4(C)C31CO1 (centres undefined)	KB-V1 MDR tox inconclusive, HT1080-NT tox 0.046µM, KB-3-1 cytotox 0.0092µM (no result: HT1080 IDH1KD tx)
O=c1[nH]c2ccccc2n1C1CCN(C(c2ccnc3ccccc23)c2nnnn2-c2ccc3c(c2)OCCO3)CC1 (centres undefined)	KB-V1 MDR tox inconclusive, HT1080-NT tox inconclusive, KB-3-1 cytotox inconclusive, HT1080 IDH1KD tx 16µM (no result: MCF10A rerep, SW480 rerep)
COC(=O)C1=C(c2ccc(F)cc2F)C[C@@H]2CC[C@H]1N2C(=O)NC1CCCCC1	none
COc1ccc(-n2cc(-c3ccccc3)c3c(N4CCN(CCO)CC4)ncnc32)cc1	HT1080-NT tox 16µM, HT1080 IDH1KD tx inconclusive, SW480 rerep inconclusive
CC(Oc1ccc(Cl)cc1Cl)c1nc(-c2ccc(NC(=O)c3ccncc3)cc2)no1 (centres undefined)	KB-V1 MDR tox inconclusive, MCF10A rerep 23µM, KB-3-1 cytotox inconclusive, HT1080 IDH1KD tx inconclusive, SW480 rerep inconclusive
CCS(=O)(=O)N1Cc2cc(C(=O)N(C)C)nc(-c3cccc(-c4ccc(F)cc4)c3)c2[C@H]1CCO	HT1080 IDH1KD tx 23µM (no result: MCF10A rerep, SW480 rerep)

Source: PubChem BioAssay (National Center for Advancing Translational Sciences (NCATS))
